Results filed as inconclusive are left out. Where a call stands in place of a potency, no number is given. The source made the active and inactive calls. Calls come from the whole dose curve; as a rule, active = well fitted activation curve with a large enough effect; inconclusive = small, poorly fitted or top-dose-only effect; inactive = flat fitted curve, though single readings scatter.
experiment: qHTS for Inhibitors of Cell Surface uPA Generation: FP59 Counterscreen for Cherry-picked Compounds; conditions: FP59 anthrax toxin cytotoxicity counterscreen, cells; series mostly up to 115 µM
Potency is the fitted concentration of half-maximal effect.

Row | SMILES | Potency
1 | CCO[C@H]1OC(C(=O)N2CCCCCCC2)=C[C@@H](c2ccc(C(F)(F)F)cc2)[C@@H]1CCCO | inactive
2 | CCc1ccccc1N1C(=O)CC(Sc2nccc(C)n2)C1=O (centres undefined) | inactive
3 | O=C(COc1ccc(C(=S)N2CCOCC2)cc1)N1CCOCC1 | inactive
4 | S=C(Nc1ccccc1Cl)N1CCCC(c2ccccc2)=N1 | 23.3 µM (active)
5 | COc1cc(/C=N/NC(=O)c2cc(-c3ccco3)nc3ccccc23)cc(OC)c1O | inactive
6 | Cc1cc(=O)n2nc(N3CCCC(C(=O)NCc4ccc(Cl)cc4)C3)sc2n1 (centres undefined) | inactive
7 | O=C(Nc1ccc(N2CCOCC2)cc1)c1ccc(Cl)c(S(=O)(=O)N2CCCC2)c1 | inactive
8 | COc1cc(C2NC(=O)NC(C)=C2C(=O)OCC2CCCCC2)ccc1O (centres undefined) | inactive
9 | Cc1ccc(C(O)(COC(=O)C(C)C)COC(=O)C(C)C)c(O)c1 | inactive
10 | CCCN1CCN(C2CCCCC2NS(=O)(=O)c2ccc(Cl)cc2)CC1 (centres undefined) | inactive
11 | Cc1nc(C(=O)N2CCC(n3nccc3NC(=O)Nc3ccccc3Cl)CC2)cs1 | inactive
12 | O=C(Cc1ccc(Cl)cc1)NC(=S)Nc1ccccc1O | inactive
13 | O=[N+]([O-])c1cccc(-c2noc(-c3cccs3)n2)c1 | inactive
14 | CCC(COC)NC(=O)CCc1nnc(Cc2c[nH]c3ccccc23)o1 (centres undefined) | inactive
15 | CCOC(=O)c1c(NC(=S)NC)sc2c1CCCC2 | inactive
16 | CC(=O)c1c(C)n(-c2ccccc2Br)c2ccc(O)cc12 | inactive
17 | CS(=O)(=O)c1ccc(Cl)c(NC(=O)COC(=O)CNC(=O)c2cccs2)c1 | inactive
18 | CC(=O)c1ccc(N2CCN(C(=S)NCc3ccco3)CC2)cc1 | inactive
19 | Cc1cc2c(cc1S(=O)(=O)Nc1ccc(F)cc1)n(C)c(=O)c(=O)n2C | inactive
20 | O=C1[C@H]2[C@@H](c3ccc(F)cc3)N3C(=O)N(c4cccc(F)c4)C(=O)[C@@]3(Cc3ccc(Cl)cc3)[C@H]2C(=O)N1C1CCCCC1 | inactive

Row | SMILES | Potency
21 | CCOCCCn1c(SCC(=O)Nc2oc(C)c3c(C)n[nH]c(=O)c23)nc2ccccc2c1=O | inactive
22 | Cc1ccc(S(=O)(=O)N(C)c2ccc(OC(=O)c3ccc(=O)[nH]c3)cc2)cc1 | inactive
23 | Cc1ccc(C2=NS(=O)(=O)N(C)C(C(=O)NC3CCCC3)=C2)cc1 | inactive
24 | Cc1nc(SCC(=O)NCCN2C(=O)CSC2=O)nc(C)c1C | inactive
25 | COc1ccc(C2=Nc3ccccc3C2(O)CCN2C(=O)c3ccccc3C2=O)cc1 (centres undefined) | inactive
26 | Fc1ccc(N2CCN(c3nc(CN4CCOCC4)nc4scc(-c5ccccc5)c34)CC2)cc1 | inactive
27 | O=C(Nc1cccc(NC(=O)c2ccc(F)cc2)c1)c1ccc(F)cc1 | inactive
28 | CCOc1cc(C)c(S(=O)(=O)N2CCCCC2)cc1C | inactive
29 | COc1ccc2nc(C)cc(Nc3ccccc3O)c2c1 | inactive
30 | COc1ccc(OC)c(S(=O)(=O)N2CCN(Cc3ccccc3)CC2)c1 | inactive
31 | Cc1ccc2cc(C=O)c(Cl)nc2c1 | inactive
32 | CN(C)C(=O)NC(NC(=S)Nc1ccccc1)C(Cl)(Cl)Cl (centres undefined) | inactive
33 | CCc1ccc(N2CC(C(=O)Nc3ccc4c(c3)OCO4)CC2=O)cc1 (centres undefined) | inactive
34 | COc1cccc(C2CC(c3ccc(C)cc3)n3ncnc3N2)c1 (centres undefined) | inactive
35 | Nc1ccc(S(=O)(=O)c2ccccc2)nc1 | inactive
36 | Cc1cccc(C(=O)Nc2cc(=O)n(C)c(=O)n2C)c1 | inactive
37 | O=C(NC(=S)Nc1c(F)cc(F)cc1Br)c1ccc2c(c1)OCCO2 | inactive
38 | CCS(=O)c1scc(-c2ccc(Cl)cc2)c1C#N (centres undefined) | inactive
39 | COc1ccc(C(c2sc3nc(C)nn3c2O)N2CCC(C(N)=O)CC2)cc1OC (centres undefined) | inactive

From PubChem BioAssay AID720517 (National Center for Advancing Translational Sciences (NCATS), 2013)
